Experimental findings from PubChem BioAssay (NCI) are described below.

This is part of a sample that, as a whole, favours compounds with a hit. Of some 83,000 tested, about 20% had one in any assay.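 Note: values are percent growth. 100 is the growth of untreated cells, values between 100 and 0 indicate rising inhibition; between -100 and 0 indicates cell death.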 A number with no mark means an inactive call. Activity calls are given as the source filed them.

For this experiment, the system named is NCI-H226 lung. Briefly: NCI-60 one-dose screen, 48 h (100 = growth as untreated, 0 = no growth, -100 = all killed). Particulars: 10 µM unless noted. Here is the method: Growth inhibition of the NCI-H226 human Non-Small Cell Lung tumor cell line is measured as a screen for anti-cancer activity. Cells are grown in 96 well plates and exposed to the test compound for 48 hours. Compounds are tested at a single concentration, which is 10^-5 M for most compounds. The reported endpoint is percent growth (GI% or GIPRCNT), where numbers from 0 - 100% represent growth inhibition, and numbers from -100% - 0 represent cell death. For example, a value of 40 represents 60% growth inhibition. A value of 0 means no net growth occurred over the course of the experiment. A value of -40 indicates 40% of cells at the beginning of the experiment died by the end of the experiment. A value of -100 means all cells are dead at the end of the experiment.
NCI-60 Human Tumor Cell Lines Screen was performed using the standard one-dose NCI protocol, which is described in more detail at https://dtp.cancer.gov/discovery_development/nci-60/default.htm.
Compounds with GIPRCNT values below 10 were considered active. Activity score was based on GIPRCNT using the following formula: […]
Score is 0 for GIPRCNT values of 100 or above, 50 for GIPRCNT values of 0, and 100 for GIPRCNT values of -100.
Consider `CNC(=O)c1cccc2cc(Oc3ccnc4cc(OCC5(N)CC5)c(OC)cc34)ccc12`, for which the growth was 47.1%.
Regarding `C=CCCCC(=O)CCC(=O)OCC1O[C@@H](O[C@@H]2C(O)[C@@H](OC(C)=O)C(C)O[C@H]2O[C@H](CC=C)CCCCC)C(O)[C@@H](OC(=O)/C(C)=C/C)[C@@H]1OC(=O)/C=C/c1ccccc1` (stereo not given in full), the growth is 9.34% (active).
Consider `CCc1ccc(C2=C(O)C(=O)C(c3ccc(CC)cc3)=C(O)C2=O)cc1`, for which the growth is -3.98% (active).
Consider `COc1ccc2c(CCCc3ccc(Cl)cc3Cl)c3[n+](cc2c1OC)CCc1cc2c(cc1-3)OCO2`, for which the growth was 14.6%.
To `Cc1cc(N(CCNc2ccnc3cc(Cl)ccc23)Cc2ccc3c(c2)OCO3)nc(N2CCN(C)CC2)n1` belongs 75.7%.
To `CCCNC(=O)c1cn2ncnc(Nc3cc(C(=O)NC4CC4)ccc3C)c2c1C` belongs 42.1%.
To `COc1cc2nccc(Oc3ccc(NC(=O)C4(C(=O)Nc5ccc(F)cc5)CC4)cc3)c2cc1OC` belongs 11.7%; to `Cc1ccc2oc(=O)cc(-c3cc(-c4cc5ccccc5oc4=O)nc(N)c3C#N)c2c1`, 93.3%.
For `CC(C)=CCc1cc2c(cc1O)C1=C(C(=O)C3=C(NCCS3(=O)=O)C1=O)C(C=C(C)C)O2` (stereo not given), the growth was 57.9%.
Regarding `COc1cc(Nc2ncc(F)c(Nc3ccc4c(n3)N(COP(=O)(O)O)C(=O)C(C)(C)O4)n2)cc(OC)c1OC`, the growth is -14.6% (active).
Consider `CCN(CC)CCNC(=O)c1c(C)[nH]c(/C=C2\C(=O)Nc3ccc(F)cc32)c1C`, for which the growth is 51.1%.
As for `Cc1cc(-c2cc(OC(=O)c3ccccc3)ccc2Cl)cc2nnc(Nc3ccc(OCCN4CCCC4)cc3)nc12`, the growth was 78.6%.
For `Cc1[nH]c(/C=C2\C(=O)Nc3ccc(F)cc32)c(C)c1C(=O)NC[C@H](O)CN1CCOCC1` the value was 47.8%.
To `Cc1ccc(N=C2CSc3nnc(-c4csc5c4CCCC5)n3N2)cc1` belongs 69.5%.
To `Cc1cc(O)cc(-c2c(-c3ccnc(-c4cccnc4)c3)cnn2C)c1` belongs 69.5%; to `Clc1nc(Cl)c2ncn(CC#CCn3cnc4c(Cl)nc(Cl)nc43)c2n1`, 5.54% (active).
As for `CCCCN1CCCC[C@@H]1C(=O)N[C@H](C(=O)N(C)[C@H](CCc1nc(C(=O)N[C@@H](Cc2ccccc2)C[C@H](C)C(=O)OC)cs1)C(C)C)C(C)C`, the growth was 80.6%.
For `CC1(C=O)NC(=O)NC1=O` (stereo not given) the value was 92.8%; for `COc1ccc(-c2nocc2-c2cc(OC)c(OC)c(OC)c2)cc1`, 58.8%.
`C=CC(=O)Nc1cc2c(Nc3ccc(F)c(Cl)c3)ncnc2cc1OCCCN1CCOCC1`: the growth was 40.2%.
To `O=C(Cc1ccc(-c2ccc(OCCN3CCOCC3)cc2)cn1)NCc1ccccc1` belongs 48.8%.
As for `COc1cnc2c(c1)C(=O)c1c-2n(CCCN2CCC(N)CC2)c(=O)c2cc([N+](=O)[O-])ccc12`, the growth was 35.7%.
Turning to `O=c1[nH]ccc2c(S(=O)(=O)N3CCCNCC3)cccc12`, the growth was 81.7%.
To `O=C1CSC(c2c(F)cccc2Cl)N1NC(=O)C(O)(c1ccccc1)c1ccccc1` (stereo not given) belongs 95.3%; to `O=C(Cc1ccc(/C=C/C(=O)c2ncc[nH]2)cc1)Nc1ccc(Br)cc1`, 46.5%.
For `Cc1cc(C(=O)Nc2cc(Oc3ccc4nc(NC(=O)C5CC5)cn4n3)ccc2C)n(C)n1` the value was 43.3%; for `Cn1ccnc1C(=O)/C=C/c1ccc(CC(=O)Nc2ccc(Br)cc2)cc1`, 43.2%.
Regarding `Cc1nc(NC(=O)N2CCC[C@H]2C(N)=O)sc1-c1ccnc(C(C)(C)C(F)(F)F)c1`, the growth is 71%.
Consider `CNc1ncc2cc(-c3cc(NC(=O)NCCC(C)(C)C)c(F)cc3C)c(C)nc2n1`, for which the growth is 33.1%.
`COc1ccc2c(CCC(c3ccccc3)c3ccccc3)c3[n+](cc2c1OC)CCc1cc2c(cc1-3)OCO2`: the growth is 24.7%.
For `CC(N)C(Cc1ccc(Cl)cc1)c1ccc(Cl)cc1` (stereo not given) the value was 88.2%; for `C[C@@H](Oc1cc(-n2cnc3ccc(CN4CCN(C)CC4)cc32)sc1C(N)=O)c1ccccc1C(F)(F)F`, 69.3%; for `O=C1C=CC2(NN=C(c3ccccc3)N2c2cccc(Cl)c2)C(Cl)=C1` (stereo not given), 86.5%.
Turning to `Cc1c(Cn2c(C)nc3c(C(=O)O)cc(N4CCOCC4)cc32)cccc1C(F)(F)F`, the growth is 114%.
To `CCOc1cc2ncc(C#N)c(Nc3ccc(F)c(Cl)c3)c2cc1NC(=O)/C=C/CN(C)C` belongs -56.5% (active).
For `O=C(Nc1cn[nH]c1-c1nc2ccc(CN3CCOCC3)cc2[nH]1)NC1CC1` the value was 6.37% (active); for `CCc1nc2ccc(Cc3ccc(C(=O)NO)cc3)cc2c(=O)n1CCc1ccccc1`, -28.5% (active).
As for `NC(=O)c1c(OCc2c(F)cc(Br)cc2F)nsc1NC(=O)NCCCCN1CCCC1`, the growth is 9.08% (active).
Consider `O=C(Nc1cccc(Cl)c1)Nc1ncc(CCNc2ncnc3ccsc23)s1`, for which the growth is 10.8%.
As for `Cc1ccc(NC(=O)c2ccc(CN3CC[C@H](N(C)C)C3)c(C(F)(F)F)c2)cc1Nc1nccc(-c2cncnc2)n1`, the growth is 12.9%.
